Measured values from PubChem BioAssay (NCI).
Values joined by “and” are separate entries in the source; they are usually repeats but may differ in a detail not shown here. Equal entries are not always repeated. Compounds without any hit were thinned out: in the full panel of roughly 83,000, 20% have a hit.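 Single-dose data. Exposure time 48 hours. Values below 10 considered active.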

Experiments:
Test in all cases: NCI-60 one-dose screen, 48 h (100 = growth as untreated, 0 = no growth, -100 = all killed)
HCT-15 colon = details: 10 µM unless noted
HT29 colon = details: 10 µM unless noted
SNB-75 CNS = details: 10 µM unless noted
SNB-19 CNS = details: 10 µM unless noted
U251 CNS = details: 10 µM unless noted
PC-3 prostate = details: 10 µM unless noted
SK-MEL-5 melanoma = details: 10 µM unless noted
UACC-62 melanoma = system: UACC-62 melanoma
LOX IMVI melanoma = details: 10 µM unless noted
SK-MEL-28 melanoma = details: 10 µM unless noted

Measured: growth

O=c1[nH]c(=O)n(C2OC(CO)C(O)C2O)cc1I (stereo unspecified)
inactive: HCT-15 colon 114% and 107% | HT29 colon 96.9% | SNB-75 CNS 91.6% and 87.6% | SNB-19 CNS 108% and 107% | U251 CNS 99.1% and 111% | PC-3 prostate 87.4% and 91.9% | SK-MEL-5 melanoma 101% and 113% | UACC-62 melanoma; 10 µM unless noted 102% and 103% | LOX IMVI melanoma 98.9% and 92.4% | SK-MEL-28 melanoma 106% and 110%

COC1C(OC(N)=O)C(O)C(Oc2ccc3c(O)c(NC(=O)c4ccc(O)c(CC=C(C)C)c4)c(=O)oc3c2C)OC1(C)C (stereo unspecified)
inactive: HCT-15 colon 23.6% and 96% | HT29 colon 105% and 110% | SNB-75 CNS 28.8% and 77.2% | SNB-19 CNS 101% and 92.7% | U251 CNS 42.5% and 101% | PC-3 prostate 90.6% and 93.8% | SK-MEL-5 melanoma 103% and 98.2% | UACC-62 melanoma; 10 µM unless noted 103% and 97.9% | LOX IMVI melanoma 99.7% and 98.4% | SK-MEL-28 melanoma 108%

COC(=O)c1nc(=S)[nH]c(C(=O)OC)c1C(=O)c1ccc(OC)cc1
inactive: HCT-15 colon 100% | HT29 colon 106% | SNB-75 CNS 101% | SNB-19 CNS 101% | U251 CNS 108% | PC-3 prostate 93% | SK-MEL-5 melanoma 97.3% | UACC-62 melanoma; 10 µM unless noted 95.9% | LOX IMVI melanoma 94.8% | SK-MEL-28 melanoma 109%

COc1cc2oc3cc(=O)cc4oc(-c5ccccc5)cc(c2c2c1CCC(c1ccccc1)O2)c43 (stereo unspecified)
inactive: HCT-15 colon 62.8% | HT29 colon 71.9% | SNB-75 CNS 68.2% | SNB-19 CNS 98.9% | U251 CNS 87.3% | PC-3 prostate 58.9% | SK-MEL-5 melanoma 78% | UACC-62 melanoma; 10 µM 73.5% | UACC-62 melanoma; 100 µM 53% and 10.4% | LOX IMVI melanoma 56.7% | SK-MEL-28 melanoma 90.1%

CCOC(=N)c1ccc(C(=N)OCC)cc1
inactive: HCT-15 colon 96.4% | HT29 colon 101% | SNB-75 CNS 103% | SNB-19 CNS 91.4% | U251 CNS 102% | PC-3 prostate 103% | SK-MEL-5 melanoma 95.7% | UACC-62 melanoma; 10 µM unless noted 96.8% | LOX IMVI melanoma 98.1% | SK-MEL-28 melanoma 101%

Cc1ccc2cccc([N+](=O)[O-])c2n1
inactive: HCT-15 colon 105% and 96.9% | HT29 colon 99% and 96% | SNB-75 CNS 106% and 79.5% | SNB-19 CNS 109% and 99% | U251 CNS 105% and 103% | PC-3 prostate 99.7% and 102% | SK-MEL-5 melanoma 99.1% and 105% | UACC-62 melanoma; 10 µM unless noted 102% | LOX IMVI melanoma 100% and 94.8% | SK-MEL-28 melanoma 109% and 111%

O=COCCCc1ccccc1
inactive: HCT-15 colon 107% | HT29 colon 95.9% | SNB-75 CNS 109% | SNB-19 CNS 96.7% | U251 CNS 94.5% | PC-3 prostate 94.4% | SK-MEL-5 melanoma 98.2% | UACC-62 melanoma; 10 µM unless noted 88.7% | LOX IMVI melanoma 99% | SK-MEL-28 melanoma 108%

CC(NC(=O)CCl)c1ccccc1 (stereo unspecified)
inactive: HCT-15 colon 94.9% | HT29 colon 104% | SNB-75 CNS 85.6% | SNB-19 CNS 103% | U251 CNS 103% | PC-3 prostate 95.2% | SK-MEL-5 melanoma 93.7% | UACC-62 melanoma; 10 µM unless noted 102% | LOX IMVI melanoma 98.2% | SK-MEL-28 melanoma 111%

O=C(c1ccc(Cl)cc1)C1C(c2ccccc2)C1[N+](=O)[O-] (stereo unspecified)
inactive: HCT-15 colon 102% | HT29 colon 97.2% | SNB-75 CNS 106% | SNB-19 CNS 97.1% | U251 CNS 89.9% | PC-3 prostate 90.5% | SK-MEL-5 melanoma 96.9% | UACC-62 melanoma; 10 µM unless noted 91.1% | LOX IMVI melanoma 95.2% | SK-MEL-28 melanoma 111%

OCCCc1ccccc1
inactive: HCT-15 colon 100% | HT29 colon 94.9% | SNB-75 CNS 88.7% | SNB-19 CNS 99.3% | U251 CNS 95.6% | PC-3 prostate 100% | SK-MEL-5 melanoma 103% | UACC-62 melanoma; 10 µM unless noted 96.2% | LOX IMVI melanoma 107% | SK-MEL-28 melanoma 108%

COc1ccc(COC=O)cc1
inactive: HCT-15 colon 107% | HT29 colon 104% | SNB-75 CNS 102% | SNB-19 CNS 114% | U251 CNS 100% | PC-3 prostate 99.9% | SK-MEL-5 melanoma 104% | UACC-62 melanoma; 10 µM unless noted 104% | LOX IMVI melanoma 100% | SK-MEL-28 melanoma 111%

O=c1[nH]c(=O)c2[nH]c(=O)[nH]c2[nH]1
inactive: HCT-15 colon 99% | HT29 colon 105% | SNB-75 CNS 89.8% | SNB-19 CNS 103% | U251 CNS 101% | PC-3 prostate 96.2% | SK-MEL-5 melanoma 100% | UACC-62 melanoma; 10 µM unless noted 99.8% | LOX IMVI melanoma 102% | SK-MEL-28 melanoma 98.9%

O=C1CCC(=O)N1CC1CC2CCC1C2 (stereo unspecified)
inactive: HCT-15 colon 107% and 104% | HT29 colon 103% and 95.8% | SNB-75 CNS 87.2% and 73.1% | SNB-19 CNS 101% and 90.3% | U251 CNS 91.7% and 100% | PC-3 prostate 94.1% and 104% | SK-MEL-5 melanoma 110% and 92.6% | UACC-62 melanoma; 10 µM unless noted 96.5% and 88.5% | LOX IMVI melanoma 101% and 96.2% | SK-MEL-28 melanoma 109% and 103%

Cn1c(-c2ccccc2)cc(=O)cc1-c1ccccc1
inactive: HCT-15 colon 22.7% | HT29 colon 24.7% | SNB-75 CNS 119% | SNB-19 CNS 89% | U251 CNS 82.7% | PC-3 prostate 67.1% | SK-MEL-5 melanoma 95.3% | UACC-62 melanoma; 10 µM unless noted 81.5% | LOX IMVI melanoma 73.2% | SK-MEL-28 melanoma 118%

CS(=O)(=O)c1nsc(N)n1
inactive: HCT-15 colon 107% | HT29 colon 101% | SNB-75 CNS 93.2% | SNB-19 CNS 98.5% | U251 CNS 102% | PC-3 prostate 98% | SK-MEL-5 melanoma 102% | UACC-62 melanoma; 10 µM unless noted 102% | LOX IMVI melanoma 98.2% | SK-MEL-28 melanoma 109%

COC(=O)c1ccccc1Cl
inactive: HCT-15 colon 100% | HT29 colon 111% | SNB-75 CNS 96.6% | SNB-19 CNS 108% | U251 CNS 97.4% | PC-3 prostate 96.9% | SK-MEL-5 melanoma 103% | UACC-62 melanoma; 10 µM unless noted 104% | LOX IMVI melanoma 98.6% | SK-MEL-28 melanoma 115%

Oc1ccc(O)c(-c2ccccc2)c1
inactive: HCT-15 colon 22.8% | HT29 colon 102% | SNB-75 CNS 58.2% | SNB-19 CNS 67.5% | U251 CNS 41.4% | PC-3 prostate 64.3% | SK-MEL-5 melanoma 42.9% | UACC-62 melanoma; 10 µM unless noted 71.3% | LOX IMVI melanoma 49.3% | SK-MEL-28 melanoma 77.4%

COC(=O)c1nc(=S)[nH]c(C(=O)OC)c1C(=O)c1ccccc1
inactive: HCT-15 colon 103% | HT29 colon 109% | SNB-75 CNS 86.6% | SNB-19 CNS 102% | U251 CNS 105% | PC-3 prostate 91.2% | SK-MEL-5 melanoma 103% | UACC-62 melanoma; 10 µM unless noted 92.6% | LOX IMVI melanoma 94.2% | SK-MEL-28 melanoma 105%

COc1ccc([N+](=O)[O-])cc1OC
inactive: HCT-15 colon 96.3% and 98.9% | HT29 colon 112% and 101% | SNB-75 CNS 98% | SNB-19 CNS 102% and 107% | U251 CNS 104% and 95.6% | PC-3 prostate 94.1% and 102% | SK-MEL-5 melanoma 104% and 106% | UACC-62 melanoma; 10 µM unless noted 104% and 107% | LOX IMVI melanoma 98.2% and 101% | SK-MEL-28 melanoma 95.9% and 107%
